# Measured values taken from PubChem BioAssay (NCATS).
# Records with an inconclusive call do not appear. Activity calls are given as the source filed them. Calls come from the whole dose curve; as a rule, active = well fitted curve in the direction sought with a large enough effect; inconclusive = small, poorly fitted or top-dose-only effect, or another doubt; inactive = no such curve, though single readings can be large or run the other way. Bridge positions count the residues as written; N and C are the ends. Square brackets hold non-standard residues; d marks the D form. Side chains are listed from the residue outwards. Peptide text beside a SMILES is read from it. * marks the point of attachment. Phg(4-OMe) = COc1ccc([C@H](N)C(=O)O)cc1; d(aIle) = CC[C@H](C)[C@@H](N)C(=O)O; d(aThr) = C[C@@H](O)[C@@H](N)C(=O)O; NMeF = CN[C@@H](Cc1ccccc1)C(=O)O; Isobutyryl = CC(C)C(=O)*; Hexanoyl = CCCCCC(=O)*
# Experiment: qHTS for inhibitors of Wild type Zika virus screened against the NCATS CANVASS Library (AID 1347396);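 note: ATP luminescence of surviving cells so rescue from viral cell killing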
# Conditions: Vero cells, Zika virus CPE, CellTiter-Glo, 72 h; series mostly up to 45.9 µM
# From the text: Natural products and their derivatives continue to be wellsprings of nascent therapeutic potential. However, many laboratories have limited resources for biological evaluation, leaving their previously isolated or synthesized compounds largely or completely untested. To address this issue, the Canvass library of natural products was assembled (https://tripod.nih.gov/canvass), in collaboration with academic and industry researchers, for quantitative high-throughput screening (qHTS) across a diverse set of cell-based and biochemical assays. The pure (>85% purity by liquid chromatography/mass spectrometry [LC/MS]) Canvass library of 346 natural products were submitted by 45 academic laboratories and companies around the world. We collected pure natural products to circumvent deconvolution and structure elucidation due to time and resource limitations. The library was formatted into 1536-well plates and evaluated in 50 qHTS (in an 11-pnt concentration series) bioassays with broad scope of disease-relevant mechanisms. The resulting data set from 50 different assays was then systematically analyzed to identify overall trends and specific natural products with interesting biological activities. Reported herein are the results of each individual qHTS and their corresponding assay protocol. Vero cells were infected with wild type Zika virus and at 72 hours post-infection viral cytotoxicity was assayed using CellTiter Glo. National Center for Advancing Translational Sciences (NCATS), Rockville, MD National Institute of Health (NIH), Bethesda, Maryland
# Zika virus infection assay protocol: 1. In a white-solid bottom 1536-well tissue culture plate (Corning 7494), 3 uL of Vero 766 cells derived (African Green Monkey) were dispensed using a Multidrop Combi (Thermo Fisher Scientific) at a final concentration of 1000 cells / well. 2. The assay plates were incubated overnight at 37C, 5% CO2, 95% humidity to acclimate and attach. 3. […] of compounds (in DMSO; columns 5-48) were pin transferred into the assay plates using the Kalypsis pin tool (Wako USA) equipped with a 1536-well pin heads. This yields a final concentration range of 0.001 - 77 uM. 4. In a biosafety cabinet, the desired MOI Zika virus was calculated and 2 uL of 2.5x Zika virus was dispensed into columns 1, 2 and 5 - 48 using the Multidrop Combi dispenser. Two microliters of media + vehicle was dispensed into columns 3 and 4 as positive controls (no infection, 100% inhibition). The assay plates were sealed with breathable film. 5. The assay plates were incubated for 72 hours at 37C, 5% CO2, 95% humidity. 6. In a biosafety cabinet, the seals were removed by Xpeel Automated Plate Seal Remover (Brooks Life Sciences) and 2.5 uL of CellTiter Glo reagent (Promega) was dispensed into the wells (columns 1 - 48, rows 1 - 32). 7. Luminescence signal was obtained via the ViewLux plate reader (Perkin Elmer) using the clear emission filter and 1x binning, 2 seconds exposure settings.
row,Compound,outcome
1,O=C1CC(c2ccc(O)cc2)Oc2cc(O)ccc21 (stereo not given),inactive
2,C[C@@]12CCC[C@@](C)(C(=O)O)[C@H]1CC[C@@]13C[C@@H](CC[C@H]12)[C@](C)(O)C3,inactive
3,C=CC(C)(C)C(=O)[C@@H](C)[C@@H]1CC[C@@](C)(C=C)O1,inactive
4,CC(C)=CC[C@H]1C[C@@]2(CC=C(C)C)C(=O)[C@](CC=C(C)C)(C(=O)C(C(=O)c3ccccc3)=C2O)C1(C)C,inactive
5,Cc1cc(C)c(O)c(C(=O)CC2CC(=O)NC(=O)C2)c1,inactive
6,C/C(=C\[C@@H](C)CC/C=C/CC/C=C/C(=O)O)[C@H](O)[C@H](C)C(=O)CCCC1CC(=O)NC(=O)C1,inactive
7,CO[C@@H]1[C@H](O)[C@@H](C)O[C@@H](OC[C@@H]2C(C)OC(=O)/C=C/[C@H](C)C(O[C@@H]3O[C@H](C)CC4(OC(=O)O[C@@H]4C)C3O)[C@@H](C)CC(C)C(=O)/C=C/[C@H]3OC23)[C@@H]1OC (stereo not given in full),inactive
8,COc1ccc(-c2oc3cc(OC)cc(OC)c3c(=O)c2O)cc1,inactive
9,O=C1c2c(O)cc(O)cc2OC(c2ccc(O)cc2)C1O (stereo not given),inactive
10,COc1cc2c(c(O)c1O)C(=O)c1c(coc1C)C2=O,inactive
11,CCCCCC(=O)N[C@@H](CC(C)C)C(=O)N[C@H](C=O)CCC(=O)O (Hexanoyl-Leu-Glu-aldehyde),inactive
12,C[C@H](c1cnc(N)[nH]1)c1ccc(O)c2[nH]cc(-c3cnc(-c4c[nH]c5ccccc45)c(=O)[nH]3)c12,inactive
13,CC(C)[C@@H]1CC(=O)c2coc3c2[C@H]1C[C@@H](C)C3=O,inactive
14,COC(=O)[C@@]12Oc3cccc(O)c3C(O)=C1C(=O)C[C@H](C)[C@H]2O,inactive
15,CC1=C2CC[C@]3(C)[C@H](CC=C4[C@@H]5CC(C)(C)CC[C@@H]5C(=O)[C@H](O)[C@]43C)[C@@]2(C)C=C(O)C1=O,inactive
16,O=Cc1ccc2n1C[C@]1(C[C@H](O)[C@@H](CO)O1)OC2,inactive
17,CN1CC[C@]23c4ccccc4N[C@H]1[C@]21CCN(C)[C@H]3Nc2ccccc21,inactive
18,CCCc1c2c([nH]c(=O)c1C)C(=O)c1[nH]c(=O)c(C)c(CCC)c1C2=O,inactive
19,CO[C@H]1/C=C/CCCCC(=O)O[C@@H](/C(C)=C/[C@H](C)C(=O)C[C@H](O)CC2CC(=O)NC(=O)C2)[C@@H](C)C1,inactive
20,C=C1CC[C@@H](Br)C(C)(C)[C@]12CC=C(C)C(=O)C2,inactive

row,Compound,outcome
1,CC(C)=CCCC(C)(O)[C@H]1CC=C(C)C(O)C1 (stereo not given in full),inactive
2,CCC(=O)N[C@@H](C[C@H](C)C(Cl)(Cl)Cl)C(=O)N1C(=O)C=C(OC)[C@@H]1CC(C)C,inactive
3,C[C@@]12CCC[C@@](C)(C(=O)OP(=O)(O)OC[C@H]3O[C@@H](n4cnc5c(N)ncnc54)[C@H](O)[C@@H]3O)[C@H]1C[C@@H](O)[C@@]13C[C@@H](CC[C@@H]21)[C@](C)(O)C3,inactive
4,C/C=C/c1cc2c(c(=O)o1)C(=O)[C@@H](O)[C@H](C)O2,inactive
5,C/C(=C\[C@H](C)C(=O)/C=C/CC1CC(=O)NC(=O)C1)[C@@H]1OC(=O)/C=C/CC/C=C/C[C@@H](O)[C@@H]1C,inactive
6,C=C1[C@@]2(C)CC3C4(C)CCC(O)C(C)(C)C4CCC3(C)[C@]1(C(=O)OC)C(=O)C(C)(O)C2=O (stereo not given in full),inactive
7,O=C1CC2OCC=C3CN4C5CC3C2[C@@H]2N1c1ccccc1[C@]52C[C@@H]4C1=C[C@H]2C3CC4N(CC[C@@]45c4ccccc4N(C1=O)[C@@H]25)C/C3=C/CO (stereo not given in full),inactive
8,CC(CCC[C@]1(C)C(=O)C=C[C@@]23C[C@]4(C)O[C@@H](C[C@@H]4[C@H]2O)C31)C(=O)O (stereo not given in full),inactive
9,Oc1ccc(C2Oc3cc(O)c4c(c3[C@@H]2c2cc(O)cc(O)c2)[C@H]2C(c3ccc(O)cc3)c3c(O)cc5c(c3[C@H]2C4c2ccc(O)cc2)[C@H](c2cc(O)cc(O)c2)C(c2ccc(O)cc2)O5)cc1 (stereo not given in full),inactive
10,COc1ccc2[nH]c3c(c2c1)CCN1C[C@H]2C[C@@H](OC(=O)c4cc(OC)c(OC)c(OC)c4)[C@H](OC)[C@@H](OC)[C@H]2C[C@H]31,inactive
11,CC[C@H](C)[C@H]1NC(=O)[C@@H](NC(=O)C(C)C)[C@@H](C)OC(=O)[C@H](COC(=O)CNC(C)=O)NC(=O)[C@@H]([C@@H](C)O)NC(=O)[C@H](Cc2ccccc2)N(C)C(=O)[C@H](c2ccc(OC)cc2)NC1=O (Isobutyryl-T[d(aIle)][Phg(4-OMe)][NMeF][d(aThr)]S([Gly-Ac]); ester 1-C),inactive
12,C/C=C(/C)c1cc(O)c(C)c2c1Oc1cc(O)cc(C)c1C(=O)O2,inactive
13,CN1CC[C@@]2([C@@]34CCN(C)[C@@H]3Nc3ccccc34)c3ccccc3N[C@@H]12,inactive
14,Cc1occ2c1C(=O)c1c(cc(O)c(O)c1O)C2=O,inactive
15,C=C1C[C@H]2O[C@@H]3[C@@H]4[C@H](CC[C@@](C)(O)[C@@H]42)[C@H](C)COC3(C)[C@@H](OC(=O)CCCCCCC)C[C@H]1O (stereo not given in full),inactive
16,Cc1cc(O)cc2c1C(=O)c1c(O)cc(O)cc1C2=O,inactive
17,O=C(OC[C@H]1O[C@@H](OC(=O)c2cc(O)c(O)c(O)c2)[C@H](OC(=O)c2cc(O)c(O)c(O)c2)[C@@H](OC(=O)c2cc(O)c(O)c(O)c2)[C@@H]1OC(=O)c1cc(O)c(O)c(O)c1)c1cc(O)c(O)c(O)c1,inactive
18,C[C@@]12CCC[C@@](C)(C(=O)O)[C@H]1C[C@@H](O)[C@@]13C[C@@H](CC[C@@H]21)[C@](C)(O)C3,inactive
19,COc1cc(C2C3=C(Cc4cc5c(cc42)OCO5)C(=O)OC3)cc(OC)c1OC (stereo not given),inactive
20,C=C[C@]1(C)CC[C@@H]([C@H](C)C(=O)/C=C/C(C)(C)O)O1,inactive
